Laboratory results from PMC5540273 (PLoS ONE, 2017).
“And” between values parts separate entries of the source, which are not always exact repeats. Equal values may be shown once. Read-outs that look alike come from different tables or passages of the source.

Legend:
[1] = system: CAMK1B; details: n = 1
[2] = system: CAMK1D; details: n = 1
[3] = system: CAMK1G; details: n = 1
[4] = system: CAMK1; details: n = 1
[5] = system: CAMK2A; details: concentration: 1 μM, replicates: in singlicate; n = 1
[6] = system: CAMK2B; details: concentration: 1 μM, replicates: in singlicate; n = 1
[7] = system: CAMK2D; details: n = 1
[8] = system: CAMK2G; details: n = 1
[9] = system: CAMK4; details: concentration: 1 μM, replicates: in singlicate; n = 1
[10] = system: CAMKK1; details: concentration: 1 μM, replicates: in singlicate; n = 1
[11] = concentration: 1 μM, replicates: in singlicate
[12] = concentration: 1 μM,replicates: in singlicate, 1 µM
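Note: KINOMEscan kinase panel screen.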

| Structure (SMILES) | %Inh [1, 11] | %Inh [2, 11] | %Inh [3, 11] | %Inh [4, 11] | %Inh [5] | %Inh [6] | %Inh [7, 11] | %Inh [8, 11] | %Inh [9] | %Inh [10] | %Inh [1, 12] | %Inh [2, 12] | %Inh [3, 12] | %Inh [4, 12] | %Inh [7, 12] | %Inh [8, 12] |
| --- | --- | --- | --- | --- | --- | --- | --- | --- | --- | --- | --- | --- | --- | --- | --- | --- |
| Cn1ccc2ncnc(Oc3cccc(C(=O)Nc4ccccc4)c3)c21 | 12% | 0% | 17% | 29% | 1% | 0% | 20% | 19% | 0% | 20% | – | – | – | – | – | – |
| O=c1cc(N2CCOCC2)nc2n(Cc3cccc(Cl)c3Cl)ccn12 [GSK2286295] | 8% | 18% | 0% | 14% | 0% | 0% | 5% | 9% | 0% | 14% | – | – | – | – | – | – |
| Cl.c1ccc(-c2n[nH]cc2-c2ccnc(-c3ccc(CN4CCOCC4)cc3)c2)nc1 [GW776245] | 0% | 27% | 0% | 22% | 2% | 5% | 11% | 13% | 0% | 26% | – | – | – | – | – | – |
| CC(=O)Nc1nc2cnc(Nc3cc(NC(=O)c4cccc(CCC#N)c4)ccc3C)nc2s1 | 0% | 30% | 0% | 25% | 20% | 0% | 0% | 0% | 15% | 0% | – | – | – | – | – | – |
| Cc1cccc(-c2nc(Nc3cccc(C(N)=O)c3)c3ccccc3n2)n1 [GW876019] | 0% | 0% | 9% | 0% | 0% | 0% | 7% | 0% | 3% | 12% | – | – | – | – | – | – |
| Cc1ccc(C(=O)Nc2ccc(Nc3ccnc4cc(-c5ccccn5)ccc34)cc2O)cc1.Cl [GW440146] | 13% | 20% | 0% | 39% | 0% | 0% | 0% | 8% | 0% | 0% | – | – | – | – | – | – |
| O=C(Nc1n[nH]c2nc(-c3nccs3)c(Br)cc12)C1CCCC1 [SB-742609] | 20% | 1% | 8% | 0% | 0% | 0% | 15% | 11% | 0% | 8% | – | – | – | – | – | – |
| COc1cc2ncn(-c3cc(OCC4CCCO4)c(C(N)=O)s3)c2cc1OC (stereo not drawn) [GSK204607] | 0% | 13% | 0% | 6% | 0% | 0% | 0% | 0% | 0% | 0% | – | – | – | – | – | – |
| COC(=O)c1c(-c2ccccc2)c2cc(C(=O)O)ccc2c(=O)n1Cc1ccccc1 | 0% | 1% | 6% | 1% | 0% | 0% | 5% | 0% | 18% | 0% | – | – | – | – | – | – |
| NC(=O)c1nnc2ccccc2c1N | 0% | 13% | 7% | 14% | 0% | 0% | 7% | 0% | 0% | 10% | – | – | – | – | – | – |
| Cc1ccccc1-n1cnc2c(N)ncnc21 [SKF-97510] | 0% | 5% | 0% | 0% | 24% | 14% | 4% | 4% | 0% | 1% | – | – | – | – | – | – |
| Cc1cc(-c2ccc3c(c2)CC[C@@H](N[C@@H](C)c2ccccc2)C3)cnc1N.Cl [GW412617] | 4% | 13% | 100% | 23% | 0% | 0% | 97.6% | 21% | 18% | 12% | – | – | – | – | – | – |
| CSc1nn2c(=O)cc(N3CCOCC3)nc2n1Cc1cccc(C(F)(F)F)c1C [GSK2363608] | – | – | – | – | 0% | 0% | – | – | 0% | 0% | 31% and 0% | 9% and 19% | 0% and 11% | 1% and 13% | 2% and 19% | 0% and 15% |
| CS(=O)(=O)c1ccc(-c2nc3n(c2-c2ccncc2)CCC3)cc1 [SKF-105942] | 7% | 0% | 14% | 8% | 0% | 0% | 6% | 6% | 0% | 0% | – | – | – | – | – | – |
| CCn1c(-c2ccccn2)nc2cnccc21 [SB-736398] | 34% | 0% | 0% | 0% | 0% | 0% | 0% | 0% | 0% | 0% | – | – | – | – | – | – |
| O=C(Nc1n[nH]c2nc(-c3nccs3)c(Br)cc12)C1CC1 [SB-742251] | 19% | 0% | 0% | 0% | 0% | 0% | 0% | 0% | 0% | 0% | – | – | – | – | – | – |
| Cc1csc(-c2nc(Nc3ccncc3)c3ccccc3n2)n1 [GW869640] | 9% | 0% | 14% | 5% | 10% | 2% | 17% | 25% | 0% | 26% | – | – | – | – | – | – |
| Cc1cccc(-c2nc(C)cc(Nc3ccncc3)n2)n1 [GSK257997] | 12% | 14% | 99.4% | 10% | 0% | 0% | 94.2% | 12% | 0% | 0% | – | – | – | – | – | – |
